The text below walks through data of PubChem BioAssay (NCATS).

Results filed as inconclusive are left out. Calls of active or inactive are those of the source. The call rests on the fitted dose curve; in most records, active means well fitted cell-killing curve with a large enough effect; inconclusive means small, poorly fitted or top-dose-only effect; inactive means flat fitted curve, though single readings scatter.
Potency means the concentration at half of the fitted maximal effect.

This test in a line: qHTS of pediatric cancer cell lines to identify multiple opportunities for drug repurposing: Primary screen for BT-12 cells (AID 1347101). Further: nearly all actives have a fitted effect of over 25% in size. The settings on record: BT-12 viability, CellTiter-Glo luminescence, 48 h; series mostly up to 57.3 µM; activity change, negative = cytotoxic: at the top concentration. The text has this: Drug repurposing or repositioning has been offered as a strategy for drug development in oncology programs. This approach has special potential for childhood cancers and other rare or orphan diseases, where the expected return on new drug development has been a disincentive to pharmaceuticals.
In this project we exploit the poly-pharmacology of drugs to discover new indications via phenotypic screening of a panel of 19 well-characterized cell lines derived from solid tumors seen in children and adolescents. The goal is to identify approved drugs with previously unrecognized anticancer properties that has the potential to reveal new mechanisms and biological processes involved in carcinogenesis or drug resistance. We employed a titration-based paradigm (quantitative high-throughput screening or qHTS), where all compounds were tested at multiple concentrations for their effect on cell viability. Concentration-response curves (CRCs) were derived directly from the primary screen, and both potency and efficacy values were used to identify compounds with robust bioactivity profiles. We screened the NIH Chemical Genomics Center (NCGC) Pharmaceutical Collection (NPC) and Mechanism Interrogation Plate (MIPE) small molecule collections of approved and investigational compounds against these cell lines; and measured metabolically active cells after 48 hours of compound treatment as a proxy for cell viability.
Assay Submitter: Nathalia J. Martinez, National Center for Advancing Translational Sciences, National Institutes of Health, Rockville, MD, USA; email: natalia.martinez@nih.gov
[1] Shen, M et al. Quantitative high-throughput phenotypic screening of pediatric cancer cell lines identifies multiple opportunities for drug repurposing. Oncotarget 2017 Dec 19;9(4):4758-4772. PMID 29435139.
The cells were obtained from University of North Carolina (UNC), Pediatric Preclinical Testing Program (PPT), and Coriell Institute (CI).
qHTS cell viability assay:
Cells were assayed in growth media at a density of 500-1,000 cells/well. Five microliters of cells were dispensed into 1,536-well, white, solid-bottom, TC-treated plates (Greiner Bio One) using a multidrop dispenser and incubated at 37 degrees C, 5% CO2, under a humidified atmosphere for 5 hours. Twenty-three nanoliters of compounds and controls (neutral control DMSO or positive control bortezomib at final concentration of 2.3 µM) were subsequently transferred by Kalypsys pintool. For primary screens, the MIPE collection was tested at 11-point dilutions (final concentrations range from 0.78 nM to 46 µM) and the NPC collection at 8-point dilutions (final concentrations range from 0.59 nM to 46 µM). Compounds tested in follow-up screens were assayed at 11-point dilutions. Cells were incubated for 48 hours, followed by addition of 3 µL of CellTiter-Glo (Promega). After a 15 min incubation at room temperature, samples were analyzed for luminescence intensity using a ViewLux High-throughput CCD imager equipped with clear filters.
Regarding `CN(C)CC(=O)N1CCC(c2ccc(NC(=O)c3ncc(C#N)[nH]3)c(C3=CCCCC3)c2)CC1`, the Potency was 30600 nM (active).
As to `CN[C@H]1[C@@H](O)[C@@H]2O[C@@H]3O[C@H](C)CC(=O)[C@]3(O)O[C@@H]2[C@@H](NC)[C@H]1O`, the Potency is 1090 nM (active).
On the same count and under the same terms, as for `NC(=O)Nc1cc(-c2ccc(CN3CCOCC3)cc2)sc1C(N)=O`, the figure is 24300 nM (active).
On the same count and under the same terms, the result for `Nc1nc2c(c(=O)[nH]1)N(C=O)[C@H](CNc1ccc(C(=O)N[C@@H](CCC(=O)O)C(=O)O)cc1)CN2` reads 10900 nM (active).
Take `C=CC1=C(C(=O)O)N2C(=O)[C@@H](NC(=O)C(=NO)c3csc(N)n3)[C@H]2SC1`: the “activity change, negative = cytotoxic” value is 7.28% (inactive).
Regarding `COc1ccc2c(c1OC)C(=O)OC2[C@H]1c2c(cc3c(c2OC)OCO3)CCN1C` (stereo not given in full), the Potency was 1090 nM (active).
In the case of `O=C(O)CCCCC(CCSCc1ccccc1)SCc1ccccc1` (stereo not given), the “activity change, negative = cytotoxic” value is -16.9% (inactive).
Consider `COc1cc(OC)c(NC(=O)Nc2cc(C)on2)cc1Cl`, for which the “activity change, negative = cytotoxic” value is 1.04% (inactive).
On to `CC(C)(O)Cn1c(NC(=O)c2ccc(-c3cn[nH]c3)s2)nc2cc(CN3CCOCC3)ccc21`, for which the Potency was 3430 nM (active).
Turning to `COC1=C(OC)C(=O)C(CC=C(C)CCC=C(C)CCC=C(C)CCC=C(C)CCC=C(C)CCC=C(C)CCC=C(C)CCC=C(C)CCC=C(C)CCC=C(C)C)=C(C)C1=O`, the “activity change, negative = cytotoxic” value was 10.3% (inactive).
On to `COc1cccc2c1C(=O)c1c(O)c3c(c(O)c1C2=O)C[C@@](O)(C(=O)CO)C[C@@H]3O[C@H]1C[C@H](N)[C@H](OC2CCCCO2)[C@H](C)O1` (stereo not given in full), for which the Potency was 2430 nM (active).
Turning to `COc1cc(O)c2c(c1)C1OC1C[C@H](O)[C@H](O)C(=O)C=CC[C@H](C)OC2=O` (stereo not given in full), the Potency is 13700 nM (active).
For the molecule `O=C1NCCc2[nH]c(-c3ccncc3)cc21`, the Potency was 2430 nM (active).
Take `N#CNC(=NCCCCCCOc1ccc(Cl)cc1)Nc1ccncc1`: the Potency was 544 nM (active).
As for `c1coc(CNc2ncnc3nc[nH]c23)c1`, the “activity change, negative = cytotoxic” value was -2.73% (inactive).
Turning to `CC(=O)N[C@@H]1[C@H](O[C@@H]2c3ccc(c(Cl)c3)Oc3cc4cc(c3O[C@H]3O[C@H](CO)[C@@H](O)[C@H](O)[C@H]3NC(=O)CCCCCCCC(C)C)Oc3ccc(cc3Cl)C[C@H]3NC(=O)[C@H](N)c5ccc(O)c(c5)Oc5cc(O)cc(c5)[C@H](NC3=O)C(=O)N[C@H]4C(=O)N[C@H]3C(=O)N[C@@H]2C(=O)N[C@@H](C(=O)O)c2cc(O)cc(O[C@H]4O[C@H](CO)[C@@H](O)[C@H](O)[C@H]4O)c2-c2cc3ccc2O)O[C@H](CO)[C@@H](O)[C@@H]1O`, the “activity change, negative = cytotoxic” value was 7.03% (inactive).
For `CCCCCCCCCCCCCCCC(=O)OC[C@@H](NC(=O)C(Cl)Cl)[C@H](O)c1ccc([N+](=O)[O-])cc1`, the “activity change, negative = cytotoxic” value was 9.11% (inactive).
As to `OC[C@H]1OC(O)C[C@@H](O)[C@H]1O` (stereo not given in full), the “activity change, negative = cytotoxic” value is 17.7% (inactive).
In the case of `COc1cc(N2CCC(C(N)=O)CC2)ccc1Nc1nc(N)c(Cl)c(Nc2ccccc2S(=O)(=O)C(C)C)n1`, the “activity change, negative = cytotoxic” value is 5.23% (inactive).
On to `COC(=O)[C@H](CCCN=C(N)N)NS(=O)(=O)c1ccc(C)cc1`, for which the “activity change, negative = cytotoxic” value was 16.8% (inactive).
In the case of `Cc1ccc(O)c(C(CCN(C(C)C)C(C)C)c2ccccc2)c1` (stereo not given), the “activity change, negative = cytotoxic” value is 0.987% (inactive).
As for `C#Cc1cccc(Nc2ncnc3cc(OCCOC)c(OCCO)cc23)c1`, the Potency is 13700 nM (active).
Turning to `COc1ccc(S(=O)(=O)Nc2cccnc2Nc2ccc(O)cc2)cc1`, the Potency was 432 nM (active).
In the case of `COc1ccc(C[C@@H](C)[C@@H](C)Cc2ccc(OC)c(OC)c2)cc1OC`, the Potency was 863 nM (active).
For `CCCCCCCCCCCC(CC1OC(=O)C1CCCCCC)OC(=O)C(CC(C)C)NC=O` (stereo not given), the “activity change, negative = cytotoxic” value was -6.14% (inactive).
On to `CC1(C)CC(O)CC(C)(C)N1[O]`, for which the “activity change, negative = cytotoxic” value is 13.5% (inactive).
Turning to `CC(C)N1[N]C(=C2C=c3cc(O)ccc3=N2)c2c(N)ncnc21`, the Potency is 485 nM (active).
Take `Cc1noc(-c2ccc(CSCCC(=O)O)cc2)c1NC(=O)OC(C)c1ccccc1Cl` (stereo not given): the “activity change, negative = cytotoxic” value is -1.33% (inactive).
`CCCCCCCCc1ccc(CCC(N)(CO)CO)cc1`: the Potency was 21700 nM (active).
As for `Cn1cc(CNCC2CCN(c3ncc(C(=O)NO)cn3)CC2)c2ccccc21`, the Potency was 193 nM (active).
Take `C=CC(=O)Nc1cccc(Nc2nc(NC3CCC(N(C)C)CC3)nc3c2ncn3C(C)C)c1` (stereo not given): the Potency was 38.5 nM (active).
In the case of `OCC(O)C(O)C(O)CO` (stereo not given), the “activity change, negative = cytotoxic” value is 4.51% (inactive).
`CN1CCCN(C(=O)c2cccc(-c3ccc(C=C4C(=O)Nc5ccc(Cl)cc54)o3)c2)CC1`: the Potency is 24300 nM (active).
Same read-out and setting: as for `COc1cc([C@@H]2c3cc4c(cc3[C@H](O)[C@H]3COC(=O)[C@@H]23)OCO4)cc(OC)c1OC`, the figure is 273 nM (active).
Same read-out and setting: the result for `CC(C)c1cnn2c(NCc3ccccc3)cc(NCCCCCCN)nc12` reads 27300 nM (active).
With `COC(=O)[C@@H]1[C@H]2C[C@@H]3c4[nH]c5ccccc5c4CCN3C[C@@H]2CC[C@@H]1O`, the “activity change, negative = cytotoxic” value was 2.13% (inactive).
On to `NC(=O)c1ncn([C@@H]2O[C@H](CO)[C@@H](O)[C@@H]2O)c1N`, for which the “activity change, negative = cytotoxic” value is 6.89% (inactive).
`CC(C=CC=C(C)C=CC1=C(C)CCCC1(C)C)=CC=CC=C(C)C=CC=C(C)C=CC1=C(C)CCCC1(C)C`: the “activity change, negative = cytotoxic” value was 1.42% (inactive).
As to `COc1cc(C(=O)NC2CCN(C)CC2)ccc1Nc1ncc2c(n1)N(C1CCCC1)CCC(=O)N2C(C)C`, the Potency was 21700 nM (active).
Turning to `CN[C@H](CC(C)C)C(=O)N[C@H]1C(=O)N[C@@H](CC(N)=O)C(=O)N[C@@H]2C(=O)N[C@H]3C(=O)N[C@H](C(=O)N[C@H](C(=O)O)c4cc(O)cc(O)c4-c4cc3ccc4O)[C@H](O)c3ccc(c(Cl)c3)Oc3cc2cc(c3O[C@@H]2O[C@H](CO)[C@@H](O)[C@H](O)[C@@H]2O[C@H]2C[C@](C)(N)[C@H](O)[C@H](C)O2)Oc2ccc(cc2Cl)[C@H]1O`, the “activity change, negative = cytotoxic” value is 7.07% (inactive).
